Results as given in PubChem BioAssay (NCATS).
Records with an inconclusive call do not appear. Calls of active or inactive are those of the source. The call rests on the fitted dose curve; in most records, active means well fitted curve in the direction sought with a large enough effect; inconclusive means small, poorly fitted or top-dose-only effect, or another doubt; inactive means no such curve, though single readings can be large; an effect the other way counts as inactive or inconclusive.

Tests used:
NIH3T3 = experiment: qHTS assay to identify novel small-molecules to repurpose for Merkel cell carcinoma treatment (AID 1296009); conditions: MCC and control cell lines, CellTiter-Glo viability, 72 h; at 44.8 µM (top of the series) unless noted; further: nearly all actives have a fitted effect of over 60% in size
Summary of the method: (§1)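 Cell viability measured by CellTiter-Glo following 72 hr compound treatment at 37 degree celsius, with NPC and MIPE libraries tested in 8- and 11-point concentration series.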

UISO = experiment: as above; conditions: MCC and control cell lines, CellTiter-Glo viability, 72 h; series mostly up to 46 µM
Summary of the method: as §1

WaGa = experiment: as above; conditions: MCC and control cell lines, CellTiter-Glo viability, 72 h; series mostly up to 46 µM
Summary of the method: as §1

C33A = experiment: Primary qHTS to identify gynecologic anti-cancer compounds using libraries of approved drugs and bioactive compounds (AID 1345084); conditions: Gynecologic cancer cell panel viability, ATPlite luminescence, 48 h; series mostly up to 57.5 µM; further: nearly all actives have a fitted effect of over 55% in size
Summary of the method: (§2)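 ATP-based viability (ATPlite), 1,000 cells/well, 16 h pre-incubation, 48 h compound at 37 C, 5% CO2, 15 min RT before read.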

CAOV3 = experiment: as above; conditions: Gynecologic cancer cell panel viability, ATPlite luminescence, 48 h; series mostly up to 57.5 µM
Summary of the method: as §2

CASKI = experiment: as above; conditions: Gynecologic cancer cell panel viability, ATPlite luminescence, 48 h; series mostly up to 57.5 µM
Summary of the method: as §2

Es-2 = experiment: as above; conditions: Gynecologic cancer cell panel viability, ATPlite luminescence, 48 h; series mostly up to 57.5 µM
Summary of the method: as §2

HeLa = experiment: as above; conditions: Gynecologic cancer cell panel viability, ATPlite luminescence, 48 h; series mostly up to 57.5 µM
Summary of the method: as §2

Hek293T = experiment: as above; conditions: Gynecologic cancer cell panel viability, ATPlite luminescence, 48 h, control line for the selectivity index; series mostly up to 57.5 µM
Summary of the method: as §2

JEG-3 = experiment: as above; conditions: Gynecologic cancer cell panel viability, ATPlite luminescence, 48 h; series mostly up to 57.5 µM
Summary of the method: as §2

Measured: Potency

O=c1[nH]c2ccccc2n1CCCN1CCC(n2c(=O)[nH]c3cc(Cl)ccc32)CC1
not listed: JEG-3
inactive: all other assays above

CCN(CC)CCN1C(=O)CN=C(c2ccccc2F)c2cc(Cl)ccc21
inactive: all assays above

Clc1cccc(N2CCNCC2)c1
inactive: all assays above

O=C(O)c1ccc2[nH]cc(CCCCN3CC=C(c4ccccc4)CC3)c2c1
inactive: all assays above

CC(=O)[C@H]1CC[C@H]2[C@@H]3CC[C@H]4C[C@H](O)CC[C@]4(C)[C@H]3C(=O)C[C@]12C
inactive: all assays above

Oc1ccccc1-c1ccccc1
not listed: JEG-3
inactive: all other assays above

NCCc1cc(O)c(O)cc1O
inactive: all assays above

CCCN1CCC[C@@H]2Cc3[nH]ncc3C[C@H]21
inactive: all assays above

CCN(CC)C(=O)N[C@@H]1C=C2c3cccc4[nH]cc(c34)C[C@@H]2N(C)C1
not listed: JEG-3
inactive: all other assays above

CCC(COC(=O)c1cc(OC)c(OC)c(OC)c1)(c1ccccc1)N(C)C (stereo not given)
not listed: Hek293T | JEG-3
inactive: all other assays above

CN1C(=S)CN=C(c2ccccc2)c2cc(Cl)ccc21
inactive: all assays above

O=C1CC[C@@]2(O)[C@H]3Cc4ccc(O)c5c4[C@@]2(CCN3CC2CC2)[C@H]1O5
inactive: all assays above

Cc1ccc2c(c1)C1CN(C)CCC1N2 (stereo not given)
inactive: NIH3T3 inactive [at 17.4 µM] | UISO | WaGa | C33A | CAOV3 | CASKI | Es-2 | HeLa | Hek293T

COc1ccc(C(CN(C)C)C2(O)CCCCC2)cc1 (stereo not given)
inactive: all assays above

CCN(CC)CCOC(=O)C(O)(c1ccccc1)c1ccccc1
inactive: all assays above

CC(C)(C)NCC(O)c1cc(Cl)c(N)c(Cl)c1 (stereo not given)
inactive: all assays above

CC[N+]1(C)CCCC(OC(=O)C(O)(c2ccccc2)c2ccccc2)C1 (stereo not given)
inactive: all assays above

CCCC1CCCCN1 (stereo not given)
not listed: Hek293T | JEG-3
inactive: all other assays above

FC(F)(F)c1cccc(C2=CCN(CCc3ccc4ccccc4c3)CC2)c1
not listed: JEG-3
inactive: all other assays above

CC[N+](CC)(CC)CC
not listed: JEG-3
inactive: all other assays above
